The results in this text go back to PubChem BioAssay.

Records with an inconclusive call do not appear. Active and inactive are the calls of the source.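 The calls were made as follows, unless noted: active = viability loss from added drug above about 55%, and viability with drug at most 40%, in both replicates (limit read from the data, passing the limit was not always enough); inconclusive = both conditions met in only one replicate; inactive = neither replicate meets both conditions.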

Experiment [1] can be described thus: reducers of endogenous Her2 protein level, primary screen, SKBR3 breast tumor cells, AlphaScreen, ATP viability (AID 461;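 active = Her2 level under about 52% in both replicate screens, with viability over 70% of control, limit read from the data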;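 as to Her2 level: lower value means less Her2 protein in the cells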;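 as to viability: percent of carrier control wells set as 100% viability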). As to conditions: 18-24 h, measured here: SKBR3 viability, ATP luminescence, at 10 µM.
The target of experiment [2] is Receptor tyrosine-protein kinase erbB-2 (Homo sapiens) (UniProt P04626). The experiment is described as above. As to conditions: 18-24 h, at 10 µM, stronger effect = lower value.
The nature of experiment [3]: SK-BR-3 cell growth inhibitors, pilot screen, 24 h, human (AID 572;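 active = viability at or below 10% of carrier control in both of two separate runs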;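 also: compound exposure lasted between 18 and 24 h rather than exactly 24 h; 100% = carrier-treated control wells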). The following applies: SK-BR-3 viability, CellTiter-Glo luminescence, at 10 µM, stronger effect = lower value.
A short description of experiment [4]: HUVEC growth inhibition – cell-based, human, primary screen (AID 575;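 active = viability at or below 30% in both replicate assays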;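 also: 100% = median of untreated cell wells with 0.1% DMSO on each plate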). The following applies: HUVEC proliferation, CellTiter-Glo luminescence, 72 h; at 10 µM; stronger effect = lower value.
A short description of experiment [5]: growth inhibitors of H69AR lung tumor, primary screen, human, duplicate replicates (AID 580;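 active = viability at or under a set limit in both replicates, limit being median viability minus 3 SD, cut at about 48% in these data, passing the limit was not always enough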;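 also: 100% = mean luminescence of untreated wells and 0% = no signal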). As to conditions: H69AR lung tumor cells viability, ATP luminescence, 72 h; at 10 µM; stronger effect = lower value.
Experiment [6] can be described thus: reversal of MRP1-mediated doxorubicin resistance, pilot screen, H69AR cells, doxorubicin co-treatment (AID 601). The following applies: CellTiter-Glo, 72 h, at 10 µM; for differential viability (reversal): stronger effect = higher value.
The nature of experiment [7]: 384-well plate pilot, post-Golgi transport modulator project, inhibition of yeast transport mutant growth (AID 636; in the data active = inhibition above about 31%). The following applies: absorbance 615 nm, about 18 h, stronger effect = higher value.
The nature of experiment [8]: growth suppression of yeast trafficking mutant, preliminary HTS, modulators of trafficking downstream of Golgi apparatus project, 1536-format plate, OD 615 nm (AID 637; in the data active = inhibition above about 30%). The following applies: yeast transport mutant growth, absorbance 615 nm, 18 h; stronger effect = higher value.
Experiment [9] in a line: OD615 S. cerevisiae growth inhibition, permissive medium, pilot counter-assay, permissive growth control for S. cerevisiae lifespan shortening project (AID 705;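 active = growth inhibition above 25% in both replicates, a cutoff set 3 SD above the mean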). The following applies: OD615, 24 h, at 10 µM, stronger effect = higher value.
Experiment [10] in a line: Restrictive medium S. cerevisiae growth inhibition, OD615, pilot screen of yeast lifespan reduction project, restrictive growth control (AID 706;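 active = growth inhibition above a set limit, 3 SD over mean compound inhibition, in both replicates, cut at about 43% in these data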;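 also: modified DeaD lifespan yeast strain shifted to restrictive glucose medium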). The following applies: OD615, 48 h, at 10 µM, stronger effect = higher value.
Experiment [11] is described as follows: viability gain of MRP-1-high H69AR cells under doxorubicin, pilot screen, MRP-1 activator project, CellTiter-Glo, duplicate (AID 807;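 active = viability increase at or above a cutoff of the median across tested compounds plus 3 SD, cut at about 8.5% in these data, passing the limit was not always enough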;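 also: compound pretreatment 18-22 h then 72 h combined with doxorubicin; 0% = doxorubicin alone and 100% = vehicle without doxorubicin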). As to conditions: H69AR viability with doxorubicin, CellTiter-Glo luminescence; at 10 µM; stronger effect = higher value.
Experiment [12] is described as follows: growth suppression of beta-catenin knockout HCT116, pilot screen, human colon tumor cells (AID 823;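 active = cell viability at or below a set limit in both duplicate runs, the limit being the all-compound median minus 4 SD, cut at about 23% in these data, passing the limit was not always enough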;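 also: 0% = wells killed by 20 µM Hyamine and 100% = untreated DMSO cell wells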). As to conditions: CellTiter-Glo, 60 h, at 10 µM, stronger effect = lower value.
The nature of experiment [13]: growth suppression of PTEN-deleted HCT116, pilot screen, cell-based, HCT116 clonal line, CellTiter-Glo (AID 824;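 active = viability at or below 27.92% in each of two runs, the all-compound median minus 4 SD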;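 also: 0% = 20 µM Hyamine control and 100% = vehicle cell control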). As to conditions: 60 h, at 10 µM, stronger effect = lower value.
A short description of experiment [14]: inhibitors of the yeast RAM network, pilot screen, dse1pr::URA3 reporter, 5-FOA selection (AID 869;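 active = inhibition over a set limit, the all-compound mean plus 3 SD, in both replicate runs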;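 also: 0% = DMSO wells with no growth and 100% = 10 µM 1-NA-PP1 with full growth; RAM network block rescues cells from 5-FOA so hits raise OD615 growth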). As to conditions: S. cerevisiae dse1pr::URA3 5-FOA growth, OD615, 2 d; at 10 µM; stronger effect = higher value; strain carries analog-sensitive mutant Cbk1 kinase.
The nature of experiment [15]: RAM signaling pathway blockade in yeast – S. cerevisiae, Pdr1DBD-CYC8 efflux-inhibited sensitized strain, primary screen (AID 1298;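 active = RAM network inhibition above 8.4% in each of two replicates, 3 SD over the compound average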;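 also: 0% = DMSO untreated cells without growth and 100% = 10 µM 1-NA-PP1 full growth; higher means more yeast growth rescued from 5-FOA killing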). As to conditions: S. cerevisiae cbk1-as DSE1-URA3 strain, 5-FOA growth OD615, 2 d; at 50 µM; stronger effect = higher value.
[16] abbreviates: H69AR cells + 2 uM doxorubicin, measured here: viability with 2 uM doxorubicin, stronger effect = lower value.
[17] abbreviates: H69AR cells, compound alone cytotoxicity.

Receptor tyrosine-protein kinase erbB-2 (Homo sapiens), sequence (P04626 whole entry, looked up): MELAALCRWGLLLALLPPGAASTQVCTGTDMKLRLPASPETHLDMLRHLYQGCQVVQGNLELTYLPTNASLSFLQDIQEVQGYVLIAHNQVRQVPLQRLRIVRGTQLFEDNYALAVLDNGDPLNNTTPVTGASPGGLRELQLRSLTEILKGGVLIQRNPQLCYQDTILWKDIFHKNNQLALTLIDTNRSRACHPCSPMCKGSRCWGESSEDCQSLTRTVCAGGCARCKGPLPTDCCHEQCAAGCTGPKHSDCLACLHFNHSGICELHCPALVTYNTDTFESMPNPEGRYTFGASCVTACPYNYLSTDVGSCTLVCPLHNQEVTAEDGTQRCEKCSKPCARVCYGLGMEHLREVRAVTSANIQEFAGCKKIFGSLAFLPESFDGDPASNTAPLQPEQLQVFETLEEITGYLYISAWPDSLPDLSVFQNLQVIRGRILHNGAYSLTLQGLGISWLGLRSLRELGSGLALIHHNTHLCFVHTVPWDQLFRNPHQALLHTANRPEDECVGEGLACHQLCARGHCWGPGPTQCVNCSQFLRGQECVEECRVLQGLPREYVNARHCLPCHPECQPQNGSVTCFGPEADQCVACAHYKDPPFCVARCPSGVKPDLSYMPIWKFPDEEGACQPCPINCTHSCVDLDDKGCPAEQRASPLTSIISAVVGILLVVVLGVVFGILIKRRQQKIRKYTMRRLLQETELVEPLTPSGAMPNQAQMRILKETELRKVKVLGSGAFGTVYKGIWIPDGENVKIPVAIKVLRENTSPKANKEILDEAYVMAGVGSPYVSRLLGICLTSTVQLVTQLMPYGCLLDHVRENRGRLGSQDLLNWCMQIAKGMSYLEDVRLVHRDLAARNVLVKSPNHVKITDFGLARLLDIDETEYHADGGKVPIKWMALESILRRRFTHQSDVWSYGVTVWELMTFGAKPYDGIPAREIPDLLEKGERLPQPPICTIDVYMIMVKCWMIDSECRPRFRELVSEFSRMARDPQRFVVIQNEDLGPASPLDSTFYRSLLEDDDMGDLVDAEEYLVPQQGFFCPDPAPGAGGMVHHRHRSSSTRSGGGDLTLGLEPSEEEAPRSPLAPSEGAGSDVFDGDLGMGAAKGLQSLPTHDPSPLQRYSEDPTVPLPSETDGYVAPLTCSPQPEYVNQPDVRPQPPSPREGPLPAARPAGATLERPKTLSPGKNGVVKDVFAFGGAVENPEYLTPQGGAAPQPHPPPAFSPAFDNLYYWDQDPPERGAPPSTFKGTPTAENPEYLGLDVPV

In the case of `COc1ccc(CCNc2oc(COc3ccccc3Cl)nc2C#N)cc1OC`, the viability in experiment [1] is 90%; in [3] it was 90% (inactive); in experiment [4], 56.8% (inactive); in experiment [5], 92.2% (inactive); in experiment [6] (setting [16]), 96.3%; in [6] (setting [17]), 92.2%. In addition, the values for the viability in experiment [12] and in [13] were 88.5% (inactive) and 73.2% (inactive), respectively. Also, the Her2 level in [2] was 87% (inactive). For the same compound, in experiment [6] (H69AR cells + 2 uM doxorubicin), the differential viability (reversal) is -4.1% (inactive). In addition, the inhibition in [7] is -1.6% (inactive); in [8], -1.83% (inactive); in experiment [14], 1.5% (inactive). Moreover, the growth inhibition in [9] is -10% (inactive); in experiment [10], -0.295% (inactive). Also, the viability increase in experiment [11] is -1.73% (inactive). Further, the RAM network inhibition in experiment [15] was 2.3% (inactive).

Turning to `COc1ccc(NC(=O)CSc2nc3c(c(=O)n2-c2ccc(F)cc2)SCC3)cc1`, the viability in experiment [1] is 100%; in [3] it was 100% (inactive); in experiment [4], 81.3% (inactive); in experiment [5] it was 95.5% (inactive); in experiment [6] (setting [16]), 92.2%; in experiment [6] (setting [17]) it was 95.5%. Besides, the figures for the viability in [12] and in experiment [13] were 94% (inactive) and 90.7% (inactive), respectively. The Her2 level in [2] was 102% (inactive). The differential viability (reversal) in experiment [6] (H69AR cells + 2 uM doxorubicin) is 3.3% (inactive). Besides, the inhibition in [7] is -6.27% (inactive); in [8] it was -1.15% (inactive); in [14], -0.265% (inactive). Besides, the growth inhibition in experiment [9] was -8.95% (inactive); in [10], -14.3% (inactive). Also, in experiment [11], the viability increase was 0.22% (inactive). Moreover, in [15], the RAM network inhibition is 3.09% (inactive).

Regarding `O=C(NCC1CCCO1)C1CCN(S(=O)(=O)c2cccc3cccnc23)CC1` (stereo not given), the viability in experiment [1] is 102%; in experiment [3] it was 102% (inactive); in experiment [4] it was 112% (inactive); in experiment [5] it was 101% (inactive); in [6] (setting [16]) it was 94%; in experiment [6] (setting [17]), 101%. Also, the viability is 94.2% (inactive) in [12] and 93.7% (inactive) in experiment [13]. Besides, the Her2 level in experiment [2] is 93.5% (inactive). In experiment [6] (H69AR cells + 2 uM doxorubicin), the differential viability (reversal) was 7.45% (inactive). Moreover, the inhibition is -2.53% (inactive) in [7], -2.13% (inactive) in experiment [8] and 1.76% (inactive) in experiment [14]. In addition, the growth inhibition in experiment [9] was -2.44% (inactive); in experiment [10], 12% (inactive). Moreover, in experiment [11], the viability increase is -1.56% (inactive). The RAM network inhibition in experiment [15] is 2.72% (inactive).

As to `CCN(CC)c1ccc(NC(=O)c2nc3nc(C)cc(C(F)F)n3n2)cc1`, the viability was 122% in experiment [1]; 122% (inactive) in experiment [3]; 81.6% (inactive) in experiment [4]; 84.4% (inactive) in [5]; 77.4% in experiment [6] (setting [16]); 84.4% in experiment [6] (setting [17]). For the same compound, the viability is 95.2% (inactive) in experiment [12] and 88% (inactive) in experiment [13]. The Her2 level in [2] was 102% (inactive). Besides, in experiment [6] (H69AR cells + 2 uM doxorubicin), the differential viability (reversal) was 6.97% (inactive). In addition, the results for the inhibition in [7], in experiment [8] and in [14] were -3.6% (inactive), 6.72% (inactive) and 0.83% (inactive), respectively. The growth inhibition is -8.26% (inactive) in [9] and -10.5% (inactive) in experiment [10]. Further, the viability increase in experiment [11] is 0.23% (inactive). Besides, the RAM network inhibition in [15] was 1.16% (inactive).

With `CCN(CC)S(=O)(=O)c1ccc2oc(C(=O)N3CCOCC3)c(C)c2c1`, the viability was 79.5% in experiment [1]; 79.5% (inactive) in experiment [3]; 106% (inactive) in experiment [4]; 96.5% (inactive) in experiment [5]; 97% in [6] (setting [16]); 96.5% in [6] (setting [17]). In addition, the viability in experiment [12] is 93.7% (inactive); in experiment [13], 98.8% (inactive). In experiment [2], the Her2 level is 101% (inactive). The differential viability (reversal) in [6] (H69AR cells + 2 uM doxorubicin) was -0.525% (inactive). The inhibition is 0.67% (inactive) in [7], -4.84% (inactive) in experiment [8] and -0.09% (inactive) in experiment [14]. Also, the growth inhibition is -6.28% (inactive) in [9] and -17.5% (inactive) in [10]. In addition, the viability increase in experiment [11] is 0.12% (inactive). Besides, the RAM network inhibition in [15] is -0.22% (inactive).
